Laboratory results as given in the supplement of paper PMC11001985.
Values without a mark were called inactive.

Compound: C#CCNC(=O)CCSSCCC(=O)NCCc1ccc(C=O)c(C=O)c1
Experiment: lysine labeling ratio R10:1 (500 µM / 50 µM probe), SILAC-ABPP in living cells; higher = lower intrinsic lysine reactivity toward the probe, active = 2 or less
Conditions: HeLa; probe concentrations 500 vs 50 µM
Outline: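 R, given per lysine, is the filtered median high-probe/low-probe MS1 peptide ratio, with the median then taken across forward and reverse replicates. Cells were living SILAC light and heavy HeLa cells in PBS at room temperature, labelled with 50 µM or 500 µM of an alkyne-tagged, disulfide-linked lysine probe. The ceiling applied is 20.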

Chain of UniProt P30101 (P30101 whole entry): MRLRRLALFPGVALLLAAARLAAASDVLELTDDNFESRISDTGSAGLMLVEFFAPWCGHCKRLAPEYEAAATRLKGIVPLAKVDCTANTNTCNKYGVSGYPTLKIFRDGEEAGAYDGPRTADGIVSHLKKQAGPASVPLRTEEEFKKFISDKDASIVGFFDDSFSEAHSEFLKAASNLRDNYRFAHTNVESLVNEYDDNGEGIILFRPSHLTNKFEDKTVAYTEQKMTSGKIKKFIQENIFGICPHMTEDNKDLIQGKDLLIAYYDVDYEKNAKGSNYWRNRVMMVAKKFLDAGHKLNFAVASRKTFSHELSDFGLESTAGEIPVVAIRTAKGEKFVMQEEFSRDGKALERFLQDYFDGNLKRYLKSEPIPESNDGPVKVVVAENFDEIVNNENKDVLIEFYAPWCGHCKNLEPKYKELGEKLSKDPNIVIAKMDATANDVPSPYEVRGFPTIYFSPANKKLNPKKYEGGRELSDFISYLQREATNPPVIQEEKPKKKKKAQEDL
Chain of UniProt P05783 (P05783 whole entry): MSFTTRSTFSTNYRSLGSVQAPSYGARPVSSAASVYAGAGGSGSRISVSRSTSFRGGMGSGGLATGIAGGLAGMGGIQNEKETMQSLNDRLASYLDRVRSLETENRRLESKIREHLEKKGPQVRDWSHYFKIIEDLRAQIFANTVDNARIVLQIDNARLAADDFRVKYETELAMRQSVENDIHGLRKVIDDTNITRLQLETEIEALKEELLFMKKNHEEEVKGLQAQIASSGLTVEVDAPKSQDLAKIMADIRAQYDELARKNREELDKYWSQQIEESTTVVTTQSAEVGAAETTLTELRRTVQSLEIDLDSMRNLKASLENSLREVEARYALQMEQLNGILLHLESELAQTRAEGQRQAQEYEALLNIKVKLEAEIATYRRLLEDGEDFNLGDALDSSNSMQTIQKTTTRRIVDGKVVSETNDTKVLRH
Chain of UniProt P42892 (P42892 whole entry): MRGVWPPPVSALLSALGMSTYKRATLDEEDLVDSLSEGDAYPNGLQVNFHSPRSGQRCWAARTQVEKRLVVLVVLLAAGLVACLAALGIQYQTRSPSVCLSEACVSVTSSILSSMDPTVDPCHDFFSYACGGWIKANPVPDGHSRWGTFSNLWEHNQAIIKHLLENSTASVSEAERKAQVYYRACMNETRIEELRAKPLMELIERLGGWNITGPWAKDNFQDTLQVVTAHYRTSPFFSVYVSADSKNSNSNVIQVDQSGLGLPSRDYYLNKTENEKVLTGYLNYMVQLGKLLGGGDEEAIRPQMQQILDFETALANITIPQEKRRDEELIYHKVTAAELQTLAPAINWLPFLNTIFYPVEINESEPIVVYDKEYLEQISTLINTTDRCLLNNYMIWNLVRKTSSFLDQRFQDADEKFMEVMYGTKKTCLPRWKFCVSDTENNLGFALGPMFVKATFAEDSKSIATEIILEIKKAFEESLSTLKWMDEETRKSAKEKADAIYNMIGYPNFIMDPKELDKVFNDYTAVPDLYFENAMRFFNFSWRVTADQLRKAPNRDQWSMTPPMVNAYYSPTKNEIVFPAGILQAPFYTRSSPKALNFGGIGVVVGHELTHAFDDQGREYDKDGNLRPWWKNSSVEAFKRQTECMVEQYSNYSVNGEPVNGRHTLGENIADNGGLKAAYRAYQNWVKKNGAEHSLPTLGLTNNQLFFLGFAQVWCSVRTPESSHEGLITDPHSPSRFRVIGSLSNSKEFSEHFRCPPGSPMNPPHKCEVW
Chain of UniProt P06756 (P06756 whole entry): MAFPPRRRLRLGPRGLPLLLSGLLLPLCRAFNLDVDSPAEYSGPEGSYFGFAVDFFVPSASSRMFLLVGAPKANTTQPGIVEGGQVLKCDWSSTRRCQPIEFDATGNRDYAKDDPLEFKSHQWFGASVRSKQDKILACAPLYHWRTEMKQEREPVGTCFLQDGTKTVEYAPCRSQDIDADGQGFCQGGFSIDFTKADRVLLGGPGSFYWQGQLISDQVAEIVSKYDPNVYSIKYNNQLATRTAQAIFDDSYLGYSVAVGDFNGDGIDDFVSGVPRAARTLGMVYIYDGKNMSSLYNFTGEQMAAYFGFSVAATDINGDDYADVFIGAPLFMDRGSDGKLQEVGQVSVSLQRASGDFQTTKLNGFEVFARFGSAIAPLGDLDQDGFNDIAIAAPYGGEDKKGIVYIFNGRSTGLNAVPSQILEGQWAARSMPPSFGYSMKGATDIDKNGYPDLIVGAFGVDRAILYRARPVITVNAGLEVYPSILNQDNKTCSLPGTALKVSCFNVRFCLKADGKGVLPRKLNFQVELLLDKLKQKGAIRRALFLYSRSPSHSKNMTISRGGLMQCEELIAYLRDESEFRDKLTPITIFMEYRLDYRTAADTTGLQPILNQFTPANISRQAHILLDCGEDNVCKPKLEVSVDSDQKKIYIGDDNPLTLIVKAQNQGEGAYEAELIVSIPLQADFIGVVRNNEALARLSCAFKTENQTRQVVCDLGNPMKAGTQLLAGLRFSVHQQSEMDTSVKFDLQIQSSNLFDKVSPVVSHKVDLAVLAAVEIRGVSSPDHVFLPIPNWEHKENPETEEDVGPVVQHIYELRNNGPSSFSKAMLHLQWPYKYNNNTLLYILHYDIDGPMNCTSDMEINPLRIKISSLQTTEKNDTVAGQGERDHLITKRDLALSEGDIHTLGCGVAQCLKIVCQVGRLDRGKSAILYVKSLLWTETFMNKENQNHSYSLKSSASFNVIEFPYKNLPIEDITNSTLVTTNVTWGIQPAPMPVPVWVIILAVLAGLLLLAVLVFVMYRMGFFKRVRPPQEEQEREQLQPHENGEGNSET
Chain of UniProt O43707 (O43707 whole entry): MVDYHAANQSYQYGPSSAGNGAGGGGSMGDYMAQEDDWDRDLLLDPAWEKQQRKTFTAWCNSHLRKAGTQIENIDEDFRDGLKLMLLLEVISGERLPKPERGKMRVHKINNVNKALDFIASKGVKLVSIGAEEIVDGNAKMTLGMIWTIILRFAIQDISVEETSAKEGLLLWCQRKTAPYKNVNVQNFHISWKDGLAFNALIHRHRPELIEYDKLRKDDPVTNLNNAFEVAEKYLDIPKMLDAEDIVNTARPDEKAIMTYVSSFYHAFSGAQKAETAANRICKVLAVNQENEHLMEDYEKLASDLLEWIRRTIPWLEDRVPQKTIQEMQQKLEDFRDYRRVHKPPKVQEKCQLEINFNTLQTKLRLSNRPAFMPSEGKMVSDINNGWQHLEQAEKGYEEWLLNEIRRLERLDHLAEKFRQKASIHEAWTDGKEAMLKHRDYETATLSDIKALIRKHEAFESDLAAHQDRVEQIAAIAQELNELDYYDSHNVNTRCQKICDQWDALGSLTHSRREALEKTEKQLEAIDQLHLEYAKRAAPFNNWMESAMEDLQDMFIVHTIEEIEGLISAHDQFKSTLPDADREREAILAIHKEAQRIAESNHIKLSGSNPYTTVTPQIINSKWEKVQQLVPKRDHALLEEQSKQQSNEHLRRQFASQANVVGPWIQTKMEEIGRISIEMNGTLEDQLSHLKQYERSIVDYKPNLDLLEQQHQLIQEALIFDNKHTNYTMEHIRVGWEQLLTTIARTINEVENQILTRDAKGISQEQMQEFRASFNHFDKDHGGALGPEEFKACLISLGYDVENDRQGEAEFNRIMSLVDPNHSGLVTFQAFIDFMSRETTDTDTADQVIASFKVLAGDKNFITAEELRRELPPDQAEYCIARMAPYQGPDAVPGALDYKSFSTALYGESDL
Chain of UniProt Q5T9A4 (Q5T9A4 whole entry): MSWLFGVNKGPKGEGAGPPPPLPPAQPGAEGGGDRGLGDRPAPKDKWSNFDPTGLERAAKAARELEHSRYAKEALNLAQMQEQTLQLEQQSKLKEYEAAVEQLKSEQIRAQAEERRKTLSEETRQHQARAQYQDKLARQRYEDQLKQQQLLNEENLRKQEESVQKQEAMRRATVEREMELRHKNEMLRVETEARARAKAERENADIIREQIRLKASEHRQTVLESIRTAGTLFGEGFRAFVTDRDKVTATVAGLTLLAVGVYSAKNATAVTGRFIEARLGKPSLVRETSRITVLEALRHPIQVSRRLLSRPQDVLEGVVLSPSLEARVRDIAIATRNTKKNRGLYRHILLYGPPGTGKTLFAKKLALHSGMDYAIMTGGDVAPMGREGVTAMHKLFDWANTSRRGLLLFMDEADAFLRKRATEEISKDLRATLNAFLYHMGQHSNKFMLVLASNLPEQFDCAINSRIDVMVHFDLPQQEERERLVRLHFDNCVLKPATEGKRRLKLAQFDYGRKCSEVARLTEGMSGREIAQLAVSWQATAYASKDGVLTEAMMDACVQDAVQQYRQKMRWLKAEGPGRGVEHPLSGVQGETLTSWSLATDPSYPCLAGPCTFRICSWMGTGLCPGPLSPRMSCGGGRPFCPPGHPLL
Chain of UniProt P61981 (P61981 whole entry): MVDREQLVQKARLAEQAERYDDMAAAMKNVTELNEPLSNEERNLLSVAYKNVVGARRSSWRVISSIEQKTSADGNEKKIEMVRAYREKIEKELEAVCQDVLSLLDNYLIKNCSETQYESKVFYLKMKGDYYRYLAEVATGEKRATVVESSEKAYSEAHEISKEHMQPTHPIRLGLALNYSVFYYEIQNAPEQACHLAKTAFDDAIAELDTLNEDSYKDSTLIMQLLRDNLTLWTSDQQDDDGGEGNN
Chain of UniProt P37108 (P37108 whole entry): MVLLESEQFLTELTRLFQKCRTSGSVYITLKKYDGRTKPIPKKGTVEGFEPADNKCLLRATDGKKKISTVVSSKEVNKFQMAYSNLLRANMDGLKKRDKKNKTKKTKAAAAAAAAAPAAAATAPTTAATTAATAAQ
Chain of UniProt P48060 (P48060 whole entry): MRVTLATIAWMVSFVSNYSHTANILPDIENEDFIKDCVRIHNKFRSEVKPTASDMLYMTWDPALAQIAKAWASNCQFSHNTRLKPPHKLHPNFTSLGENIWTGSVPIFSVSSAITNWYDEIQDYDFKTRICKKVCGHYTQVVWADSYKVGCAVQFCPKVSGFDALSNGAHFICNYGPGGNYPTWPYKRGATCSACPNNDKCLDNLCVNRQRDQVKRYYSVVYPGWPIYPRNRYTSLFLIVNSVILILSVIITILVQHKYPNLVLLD

| Target | lysine labeling ratio R10:1 |
| --- | --- |
| TFRC (lysine site: K177) (UniProt P02786) | 2.39 |
| PDIA3 (lysine site: K129) (UniProt P30101) | 1.94 (active) |
| PTPRJ (lysine site: K281) (UniProt Q12913) | 0.907 (active) |
| SPTAN1 (lysine site: K1856) (UniProt Q13813) | 5.67 |
| RPL22 (lysine site: K107) (UniProt P35268) | 2.29 |
| PPIA (lysine site: K133) (UniProt P62937) | 2.46 |
| UniProt Q15149 (lysine site: K3384) | 4.26 |
| SRP14 (lysine site: K55) (UniProt P37108) | 1.02 (active) |
| ICAM1 (lysine site: K67) (UniProt P05362) | 1.69 (active) |
| EEF1G (lysine site: K401) (UniProt P26641) | 2.74 |
| UniProt P18859 (lysine site: K105) | 3.04 |
| LPL (lysine site: K265) (UniProt P06858) | 1.86 (active) |
| FLNA (lysine site: K2473) (UniProt P21333) | 3.58 |
| UniProt P35908 (lysine site: K580) | 5.72 |
| LRP6 (lysine site: K1053) (UniProt O75581) | 2.76 |
| FN1 (lysine site: K116) (UniProt P02751) | 5.35 |
| KRT18 (lysine site: K372) (UniProt P05783) | 2.29 |
| XRCC6 (lysine site: K582) (UniProt P12956) | 1.52 (active) |
| PLXNA2 (lysine site: K542) (UniProt O75051) | 1.9 (active) |
| UniProt P48060 (lysine site: K200) | 3.31 |
| UniProt P61981 (lysine site: K10) | 4.23 |
| ACTN4 (lysine site: K535) (UniProt O43707) | 1.05 (active) |
| DARS (lysine site: K40) (UniProt P14868) | 2.54 |

| Target | lysine labeling ratio R10:1 |
| --- | --- |
| SDC4 (lysine site: K105) (UniProt P31431) | 3.81 |
| PFN1 (lysine site: K54) (UniProt P07737) | 3.31 |
| ITGAV (lysine site: K149) (UniProt P06756) | 4.46 |
| CCT2 (lysine site: K284) (UniProt P78371) | 1.69 (active) |
| FBLN1 (lysine site: K649) (UniProt P23142) | 2.26 |
| L1CAM (lysine site: K180) (UniProt P32004) | 1.59 (active) |
| ATAD3B (lysine site: K214) (UniProt Q5T9A4) | 2.61 |
| SERBP1 (lysine site: K122) (UniProt Q8NC51) | 11.8 |
| FASN (lysine site: K673) (UniProt P49327) | 2.24 |
| RPL4 (lysine site: K239) (UniProt P36578) | 2.48 |
| TLN1 (lysine site: K1544) (UniProt Q9Y490) | 1.54 (active) |
| PDIA3 (lysine site: K130) (UniProt P30101) | 3.07 |
| EHD2 (lysine site: K220) (UniProt Q9NZN4) | 2.14 |
| ECE1 (lysine site: K177) (UniProt P42892) | 7.91 |
| UniProt Q15149 (lysine site: K3685) | 6.03 |
| KRT18 (lysine site: K317) (UniProt P05783) | 7.92 |
| EGFR (lysine site: K500) (UniProt P00533) | 12.8 |
| PSMD1 (lysine site: K890) (UniProt Q99460) | 1.11 (active) |
| MTHFD2 (lysine site: K50) (UniProt P13995) | 3.56 |
| ARPC3 (lysine site: K29) (UniProt O15145) | 1.49 (active) |
| FAT4 (lysine site: K1809) (UniProt Q6V0I7) | 1.9 (active) |
| ECE1 (lysine site: K401) (UniProt P42892) | 2.77 |
| ITGAV (lysine site: K233) (UniProt P06756) | 2.51 |
